Assay [1] addresses Mitogen-activated protein kinase 3 (Homo sapiens) (UniProt P27361). The conditions noted are these: at 1 µM.
Assay [2] addresses SRSF protein kinase 3 (Homo sapiens) (UniProt Q9UPE1). The conditions noted are these: at 0.1 µM.
Assay [3] shares this target. The conditions noted are these: at 1 µM.
The target in assay [4] is Mitogen-activated protein kinase 14 (Homo sapiens) (UniProt Q16539). The conditions noted are these: at 0.1 µM.
The target is the same in assay [5]. The conditions noted are these: at 1 µM.
In assay [6] the target is Mitogen-activated protein kinase 11 (Homo sapiens) (UniProt Q15759). The conditions noted are these: at 0.1 µM.
For assay [7] the target is unchanged. To be noted: at 1 µM.
In assay [8] the target is T1, Mitogen-activated protein kinase 13 (Homo sapiens) (UniProt O15264).
T1 sequence (whole entry): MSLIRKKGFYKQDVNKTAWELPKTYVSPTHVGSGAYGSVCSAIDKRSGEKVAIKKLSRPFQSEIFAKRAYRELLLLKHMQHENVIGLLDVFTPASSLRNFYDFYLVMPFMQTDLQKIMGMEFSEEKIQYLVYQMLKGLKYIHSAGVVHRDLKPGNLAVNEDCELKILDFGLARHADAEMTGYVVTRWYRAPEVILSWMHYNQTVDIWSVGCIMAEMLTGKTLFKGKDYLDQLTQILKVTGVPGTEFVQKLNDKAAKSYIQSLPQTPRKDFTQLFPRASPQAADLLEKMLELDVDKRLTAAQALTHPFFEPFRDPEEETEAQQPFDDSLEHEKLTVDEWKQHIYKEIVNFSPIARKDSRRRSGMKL
The conditions noted are these: at 0.1 µM.

Assay [9] deals with T1, Mitogen-activated protein kinase 13 (Homo sapiens). The conditions noted are these: at 1 µM.
Assay [10] concerns the target T2, Mitogen-activated protein kinase 12 (Homo sapiens) (UniProt P53778).
T2 sequence (whole entry): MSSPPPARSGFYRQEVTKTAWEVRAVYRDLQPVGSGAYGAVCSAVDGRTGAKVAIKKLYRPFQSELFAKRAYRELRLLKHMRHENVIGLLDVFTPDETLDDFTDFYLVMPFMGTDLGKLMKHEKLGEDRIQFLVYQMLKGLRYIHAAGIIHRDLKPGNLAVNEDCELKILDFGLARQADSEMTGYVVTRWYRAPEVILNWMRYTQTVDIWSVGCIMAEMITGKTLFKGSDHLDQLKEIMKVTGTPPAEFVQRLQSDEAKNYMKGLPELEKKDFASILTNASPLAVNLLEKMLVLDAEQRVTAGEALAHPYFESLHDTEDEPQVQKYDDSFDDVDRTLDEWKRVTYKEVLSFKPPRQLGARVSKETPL
The conditions noted are these: at 0.1 µM.

The target in assay [11] is T2, Mitogen-activated protein kinase 12 (Homo sapiens). To be noted: at 1 µM.
The target of assay [12] is SRSF protein kinase 1 (Homo sapiens) (UniProt Q96SB4). The conditions noted are these: at 0.1 µM.
Assay [13] has the same target. The conditions noted are these: at 1 µM.
In assay [14] the target is Phosphatidylinositol 4,5-bisphosphate 3-kinase catalytic subunit alpha isoform (Homo sapiens) (UniProt P42336). The conditions noted are these: at 0.1 µM.
Assay [15] has the same target. The conditions noted are these: at 1 µM.
The target of assay [16] is T3, Phosphatidylinositol 4,5-bisphosphate 3-kinase catalytic subunit delta isoform (Homo sapiens) (UniProt O00329).
T3 sequence (whole entry): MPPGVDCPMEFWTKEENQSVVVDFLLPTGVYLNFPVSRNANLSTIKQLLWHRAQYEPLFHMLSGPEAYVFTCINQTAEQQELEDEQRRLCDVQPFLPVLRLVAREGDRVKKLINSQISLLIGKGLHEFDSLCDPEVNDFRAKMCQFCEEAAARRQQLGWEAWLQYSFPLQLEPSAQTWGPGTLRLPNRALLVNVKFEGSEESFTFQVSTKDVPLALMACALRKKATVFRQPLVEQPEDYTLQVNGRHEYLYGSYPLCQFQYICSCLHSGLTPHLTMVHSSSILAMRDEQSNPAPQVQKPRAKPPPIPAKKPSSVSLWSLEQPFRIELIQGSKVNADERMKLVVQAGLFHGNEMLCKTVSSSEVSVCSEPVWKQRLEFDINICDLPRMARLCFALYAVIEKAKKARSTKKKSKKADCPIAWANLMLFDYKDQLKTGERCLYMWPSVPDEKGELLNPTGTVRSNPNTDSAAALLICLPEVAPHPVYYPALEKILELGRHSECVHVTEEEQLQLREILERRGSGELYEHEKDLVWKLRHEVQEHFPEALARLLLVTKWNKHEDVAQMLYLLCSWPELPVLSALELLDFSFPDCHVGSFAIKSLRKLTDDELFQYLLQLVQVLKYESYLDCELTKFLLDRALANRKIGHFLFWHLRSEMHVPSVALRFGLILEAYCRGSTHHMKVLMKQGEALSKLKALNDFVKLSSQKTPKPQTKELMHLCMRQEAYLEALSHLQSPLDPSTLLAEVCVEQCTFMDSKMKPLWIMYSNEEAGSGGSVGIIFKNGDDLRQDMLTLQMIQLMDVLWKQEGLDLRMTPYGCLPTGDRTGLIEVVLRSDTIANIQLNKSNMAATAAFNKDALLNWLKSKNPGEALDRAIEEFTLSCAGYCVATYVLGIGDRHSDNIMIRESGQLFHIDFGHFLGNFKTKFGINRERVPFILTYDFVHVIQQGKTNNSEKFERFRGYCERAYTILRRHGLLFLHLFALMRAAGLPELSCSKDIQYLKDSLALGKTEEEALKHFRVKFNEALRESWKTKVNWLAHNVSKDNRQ
To be noted: at 0.1 µM.

Assay [17] deals with T3, Phosphatidylinositol 4,5-bisphosphate 3-kinase catalytic subunit delta isoform (Homo sapiens). To be noted: at 1 µM.
The target in assay [18] is Phosphatidylinositol 4-kinase beta (Homo sapiens) (UniProt Q9UBF8). To be noted: at 0.1 µM.
The target is the same in assay [19]. To be noted: at 1 µM.
The target in assay [20] is Sphingosine kinase 1 (Homo sapiens) (UniProt Q9NYA1). The conditions noted are these: at 0.1 µM.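 Further: mean percent inhibition of SPHK1 activity, measured within the GSK PKIS screening panel.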
Sphingosine kinase 1 (Homo sapiens), sequence (Q9NYA1 whole entry): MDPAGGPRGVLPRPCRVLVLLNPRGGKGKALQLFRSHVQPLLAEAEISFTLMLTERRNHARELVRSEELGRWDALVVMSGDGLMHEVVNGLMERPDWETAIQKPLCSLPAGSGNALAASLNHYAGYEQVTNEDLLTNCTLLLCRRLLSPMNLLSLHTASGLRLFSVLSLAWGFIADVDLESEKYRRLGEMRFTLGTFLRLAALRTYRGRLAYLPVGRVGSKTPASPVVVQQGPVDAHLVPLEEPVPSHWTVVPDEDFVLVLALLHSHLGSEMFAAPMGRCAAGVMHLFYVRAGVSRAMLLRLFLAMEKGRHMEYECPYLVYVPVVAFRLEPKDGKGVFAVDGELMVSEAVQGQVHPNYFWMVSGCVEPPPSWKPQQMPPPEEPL

SRSF protein kinase 1 (Homo sapiens), sequence (Q96SB4 whole entry): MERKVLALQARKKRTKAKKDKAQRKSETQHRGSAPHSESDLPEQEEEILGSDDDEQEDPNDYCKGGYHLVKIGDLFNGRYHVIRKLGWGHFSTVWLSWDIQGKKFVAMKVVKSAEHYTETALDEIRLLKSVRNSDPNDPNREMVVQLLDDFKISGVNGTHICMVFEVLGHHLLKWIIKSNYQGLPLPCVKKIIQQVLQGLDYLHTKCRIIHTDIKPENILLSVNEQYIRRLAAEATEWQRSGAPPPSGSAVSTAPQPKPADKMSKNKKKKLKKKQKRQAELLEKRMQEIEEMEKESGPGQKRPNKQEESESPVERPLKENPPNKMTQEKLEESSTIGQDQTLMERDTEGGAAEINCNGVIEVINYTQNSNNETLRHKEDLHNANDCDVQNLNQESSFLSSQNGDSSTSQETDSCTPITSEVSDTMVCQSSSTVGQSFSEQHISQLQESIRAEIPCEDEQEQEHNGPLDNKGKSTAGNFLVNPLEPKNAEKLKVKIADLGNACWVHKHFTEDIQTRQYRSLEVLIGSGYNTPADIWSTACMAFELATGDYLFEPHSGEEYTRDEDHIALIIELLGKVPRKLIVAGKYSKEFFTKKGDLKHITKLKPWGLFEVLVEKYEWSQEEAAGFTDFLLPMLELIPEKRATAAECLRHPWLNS
Phosphatidylinositol 4,5-bisphosphate 3-kinase catalytic subunit alpha isoform (Homo sapiens), sequence (P42336 whole entry, canonical isoform): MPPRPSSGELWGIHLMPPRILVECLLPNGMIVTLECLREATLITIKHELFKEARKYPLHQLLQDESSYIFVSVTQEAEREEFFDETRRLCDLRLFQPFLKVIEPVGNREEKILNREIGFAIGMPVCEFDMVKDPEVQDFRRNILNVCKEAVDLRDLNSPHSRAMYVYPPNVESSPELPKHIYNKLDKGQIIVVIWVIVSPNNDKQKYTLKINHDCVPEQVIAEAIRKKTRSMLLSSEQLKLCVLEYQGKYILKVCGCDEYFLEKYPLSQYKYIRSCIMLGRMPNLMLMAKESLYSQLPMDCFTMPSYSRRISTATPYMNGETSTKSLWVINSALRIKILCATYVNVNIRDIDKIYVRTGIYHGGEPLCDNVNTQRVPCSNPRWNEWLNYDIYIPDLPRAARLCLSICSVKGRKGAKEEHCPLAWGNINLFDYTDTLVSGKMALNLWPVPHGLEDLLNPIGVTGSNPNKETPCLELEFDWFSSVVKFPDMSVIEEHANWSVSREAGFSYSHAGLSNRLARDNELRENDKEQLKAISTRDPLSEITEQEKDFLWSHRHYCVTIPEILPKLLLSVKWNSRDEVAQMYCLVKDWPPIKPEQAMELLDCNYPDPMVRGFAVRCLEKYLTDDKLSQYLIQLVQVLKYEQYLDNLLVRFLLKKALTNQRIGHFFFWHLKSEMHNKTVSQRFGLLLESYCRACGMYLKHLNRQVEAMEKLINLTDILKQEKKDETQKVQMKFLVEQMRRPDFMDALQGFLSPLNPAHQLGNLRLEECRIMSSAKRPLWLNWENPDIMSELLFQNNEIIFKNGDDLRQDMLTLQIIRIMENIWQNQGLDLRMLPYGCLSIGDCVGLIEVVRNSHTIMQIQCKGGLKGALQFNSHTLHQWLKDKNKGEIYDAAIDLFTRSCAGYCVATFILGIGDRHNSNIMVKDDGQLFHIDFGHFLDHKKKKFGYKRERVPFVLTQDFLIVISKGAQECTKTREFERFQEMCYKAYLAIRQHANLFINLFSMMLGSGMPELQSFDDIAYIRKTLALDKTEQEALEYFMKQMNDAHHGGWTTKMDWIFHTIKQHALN
Mitogen-activated protein kinase 11 (Homo sapiens), sequence (Q15759 whole entry): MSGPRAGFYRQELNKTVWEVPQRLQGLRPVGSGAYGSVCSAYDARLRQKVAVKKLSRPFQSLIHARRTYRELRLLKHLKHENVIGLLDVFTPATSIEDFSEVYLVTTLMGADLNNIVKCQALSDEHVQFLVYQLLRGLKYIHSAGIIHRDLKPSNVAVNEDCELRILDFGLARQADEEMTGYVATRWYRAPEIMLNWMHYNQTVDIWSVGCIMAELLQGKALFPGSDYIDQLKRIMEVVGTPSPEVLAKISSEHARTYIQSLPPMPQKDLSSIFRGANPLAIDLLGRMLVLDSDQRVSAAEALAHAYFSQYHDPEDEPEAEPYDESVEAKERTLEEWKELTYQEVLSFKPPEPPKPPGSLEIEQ
SRSF protein kinase 3 (Homo sapiens), sequence (Q9UPE1 whole entry): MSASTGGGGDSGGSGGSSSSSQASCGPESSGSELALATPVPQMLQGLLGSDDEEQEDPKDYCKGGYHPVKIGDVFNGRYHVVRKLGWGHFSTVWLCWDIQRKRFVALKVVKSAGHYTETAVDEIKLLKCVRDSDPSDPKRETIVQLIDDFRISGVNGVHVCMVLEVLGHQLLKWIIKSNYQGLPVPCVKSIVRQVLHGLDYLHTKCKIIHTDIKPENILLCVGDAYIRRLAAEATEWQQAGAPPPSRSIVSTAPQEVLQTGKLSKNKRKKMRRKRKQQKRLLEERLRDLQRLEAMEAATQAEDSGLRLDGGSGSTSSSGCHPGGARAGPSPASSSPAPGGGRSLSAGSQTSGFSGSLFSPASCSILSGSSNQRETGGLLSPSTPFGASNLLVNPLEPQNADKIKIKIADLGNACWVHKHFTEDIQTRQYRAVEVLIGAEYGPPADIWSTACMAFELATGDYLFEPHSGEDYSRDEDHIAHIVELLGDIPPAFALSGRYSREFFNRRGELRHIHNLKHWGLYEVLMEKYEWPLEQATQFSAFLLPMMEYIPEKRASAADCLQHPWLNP
Phosphatidylinositol 4-kinase beta (Homo sapiens), sequence (Q9UBF8 2-816 limits assumed): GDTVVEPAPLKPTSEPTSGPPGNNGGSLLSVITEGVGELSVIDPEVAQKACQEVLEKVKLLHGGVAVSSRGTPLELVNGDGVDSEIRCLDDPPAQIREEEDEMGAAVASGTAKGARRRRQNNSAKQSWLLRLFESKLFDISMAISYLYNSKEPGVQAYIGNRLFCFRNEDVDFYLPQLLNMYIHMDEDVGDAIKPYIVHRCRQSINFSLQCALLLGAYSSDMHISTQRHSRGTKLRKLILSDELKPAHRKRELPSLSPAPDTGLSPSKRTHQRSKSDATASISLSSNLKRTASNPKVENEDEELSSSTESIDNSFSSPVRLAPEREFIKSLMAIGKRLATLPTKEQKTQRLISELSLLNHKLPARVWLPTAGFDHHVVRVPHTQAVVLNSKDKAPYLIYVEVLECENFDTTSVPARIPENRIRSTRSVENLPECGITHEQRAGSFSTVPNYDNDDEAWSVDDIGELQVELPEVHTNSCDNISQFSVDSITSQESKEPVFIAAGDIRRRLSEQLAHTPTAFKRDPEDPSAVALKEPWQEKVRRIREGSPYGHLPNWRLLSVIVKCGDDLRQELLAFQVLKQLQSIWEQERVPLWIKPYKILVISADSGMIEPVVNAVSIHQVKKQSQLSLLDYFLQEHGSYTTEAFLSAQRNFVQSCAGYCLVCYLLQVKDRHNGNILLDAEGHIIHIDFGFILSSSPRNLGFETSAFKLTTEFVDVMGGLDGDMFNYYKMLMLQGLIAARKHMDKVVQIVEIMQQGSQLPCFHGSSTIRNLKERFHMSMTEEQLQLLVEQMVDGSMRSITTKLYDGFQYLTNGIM
Mitogen-activated protein kinase 14 (Homo sapiens), sequence (Q16539 whole entry): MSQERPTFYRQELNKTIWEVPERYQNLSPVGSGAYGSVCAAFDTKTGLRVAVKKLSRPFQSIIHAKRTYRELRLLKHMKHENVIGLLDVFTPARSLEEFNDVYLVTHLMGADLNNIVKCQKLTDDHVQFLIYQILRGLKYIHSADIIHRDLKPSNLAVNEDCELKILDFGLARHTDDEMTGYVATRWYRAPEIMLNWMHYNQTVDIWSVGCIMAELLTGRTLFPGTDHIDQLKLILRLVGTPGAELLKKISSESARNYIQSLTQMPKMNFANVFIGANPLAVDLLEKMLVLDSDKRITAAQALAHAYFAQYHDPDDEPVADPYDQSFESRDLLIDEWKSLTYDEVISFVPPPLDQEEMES
Mitogen-activated protein kinase 3 (Homo sapiens), sequence (P27361 whole entry): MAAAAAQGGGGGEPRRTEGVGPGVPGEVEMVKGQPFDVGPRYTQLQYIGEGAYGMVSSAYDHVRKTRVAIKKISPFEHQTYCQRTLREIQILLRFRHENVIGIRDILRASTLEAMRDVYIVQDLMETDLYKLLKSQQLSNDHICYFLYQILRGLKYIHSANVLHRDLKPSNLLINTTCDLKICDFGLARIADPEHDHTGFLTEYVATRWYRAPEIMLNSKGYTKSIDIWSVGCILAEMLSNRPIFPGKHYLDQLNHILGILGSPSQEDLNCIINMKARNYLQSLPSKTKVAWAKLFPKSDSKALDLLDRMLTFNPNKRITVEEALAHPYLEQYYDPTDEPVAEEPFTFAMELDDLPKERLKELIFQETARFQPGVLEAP

As usually defined, the inhibition is the change of the read-out against control, counted positive when it falls. In the case of `[O-][S+]1CCN(Cc2ccc(-c3ccc4ncnc(Nc5ccc(OCc6ccccc6)c(Cl)c5)c4c3)o2)CC1`, the inhibition in [1] was 2.24%; in assay [2], -1.59%; in [3] it was 0.03%; in [4] it was 16.9%; in assay [5], 20.8%; in assay [6] it was 1.98%. In addition, the inhibition was 5.76% in [7]; 1.28% in assay [8]; 0.19% in assay [9]; 0.47% in [10]; 1.59% in assay [11]; -1.34% in [12]. Also, the inhibition in [13] is -2.79%; in [14], 1.57%; in assay [15] it was 0.92%; in [16] it was 0.92%; in assay [17], 2.1%; in assay [18], -2.13%. The inhibition in assay [19] is -0.85%; in assay [20], 1.88%.
As for `NS(=O)(=O)c1ccc(-c2cc3ccncc3cc2OCc2ccccc2)cc1`, the inhibition in [1] is 3.1%; in assay [2], -2.09%; in assay [3], 3.53%; in assay [4], 7.07%; in [5] it was 8.35%; in assay [6], 2.71%. For the same compound, the inhibition is 6.57% in assay [7]; 5.51% in assay [8]; 3.8% in assay [9]; -0.17% in assay [10]; 2.36% in assay [11]; -1.87% in assay [12]. Moreover, the inhibition came to 0.04% in assay [13]; 3.71% in assay [14]; 4.7% in assay [15]; 1.97% in assay [16]; 2.98% in assay [17]; 3.31% in [18]. In addition, the inhibition in assay [19] came to 0.15%; in assay [20], 1.82%.
On to `COc1cccc(-n2ncc3c(N/N=C/c4ccc(S(C)(=O)=O)cc4)ncnc32)c1`, for which the inhibition in assay [1] is 1.55%; in assay [2], -0.64%; in assay [3] it was 1%; in assay [4] it was -3.8%; in assay [5] it was 4.7%; in [6], 0.81%. For the same compound, the inhibition in [7] is 1.99%; in assay [8], 1.44%; in assay [9], 6.79%; in assay [10] it was 2.12%; in [11] it was 2.32%; in assay [12] it was -0.76%. The inhibition was 0.02% in assay [13]; 1.3% in [14]; 1.54% in assay [15]; 1% in [16]; 2.43% in assay [17]; -0.72% in assay [18]. Also, the values for the inhibition in assay [19] and in [20] were -2.28% and -1.72%, respectively.
For `Nc1ccc(C#Cc2cncnc2Nc2ccc(OCc3cccc(F)c3)c(Cl)c2)cc1`, the inhibition in [1] is 1.8%; in assay [2], -1.31%; in assay [3] it was -1.26%; in [4] it was 7.8%; in assay [5], 8.07%; in assay [6], 5.64%. Moreover, the inhibition in [7] was 6.16%; in assay [8], 2.44%; in [9], 1.41%; in assay [10] it was 2.15%; in [11] it was 2.1%; in assay [12] it was -1.42%. In addition, the inhibition in assay [13] was -0.29%; in assay [14], 2.27%; in assay [15] it was 3.14%; in [16], 0.98%; in assay [17], 1.62%; in assay [18] it was 5.59%. In addition, the inhibition in [19] was determined as 0.07%; in assay [20] it was 0.21%.
`N#Cc1cccc(Nc2nccc(-c3cnn4ncccc34)n2)c1`: the inhibition in assay [1] was determined as 35.8%; in [2] it was 0.24%; in [3] it was 3.11%; in [4] it was 3.74%; in assay [5], 14.6%; in assay [6] it was 3.01%. For the same compound, the inhibition was 14% in [7]; 12.9% in assay [8]; 47.1% in assay [9]; 4.57% in [10]; 26.4% in assay [11]; 0.8% in assay [12]. The inhibition in [13] is 23%; in assay [14], 6.65%; in [15], 23.3%; in [16], 3.45%; in assay [17], 21.2%; in assay [18], -5.91%. Also, the inhibition was 14.8% in assay [19] and -0.07% in assay [20].
In the case of `COc1cc(/C=N/Nc2ncnc3c2cnn3C(C)C)ccc1O`, the inhibition is 2.88% in assay [1]; -2.39% in assay [2]; -1.29% in assay [3]; 1.82% in [4]; 3.92% in [5]; 0.99% in assay [6]. Besides, the inhibition in assay [7] is 2.61%; in [8], 1.12%; in assay [9] it was 3.06%; in [10] it was 1.85%; in assay [11], 1.85%; in assay [12], -0.73%. For the same compound, the inhibition in assay [13] is 1.12%; in assay [14], 19%; in assay [15], 70.5%; in assay [16] it was 20.9%; in [17] it was 71.3%; in assay [18], -8.74%. Moreover, the inhibition in [19] is 26.5%; in assay [20], 0.17%.

For the origin of these results see ChEMBL document CHEMBL1961873, “Compounds: GSK PKIS; Assays: Nanosyn kinase panel” (2012).
